This is an account of results in PubChem BioAssay (Tox21).

Test [1] is described as follows: qHTS assay to identify small molecule antagonists of the estrogen related receptor (ERR) signaling pathway from Tox21 library - cell viability counter screen (AID 1224834). Also: nearly all actives have a fitted effect of over 30% in size. In outline:
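ERR reporter cells were plated 6 h before compound addition, then exposed to test compounds in DMSO for 17.5 h at 37 C. Viability was read as CellTiter-Fluor fluorescence after a 30-minute incubation at 37 C.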

Test [2] concerns the target Luciferin 4-monooxygenase (Photinus pyralis) (UniProt P08659). Put plainly: qHTS assay to identify small molecule inhibitors of firefly luciferase (AID 1224835). Also: series mostly up to about 120 µM; nearly all actives have a fitted effect of over 25% in size. In outline:
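Quantitative HTS format; KM concentrations of both substrates. Purified P. pyralis FLuc activity quantified from luminescence images.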
(In general: qHTS replaces the single test concentration by a dilution series.)

A short description of test [3]: qHTS assay to identify small molecule agonists of the constitutive androstane receptor (CAR) signaling pathway - cell viability counter screen (AID 1224836). Also: series mostly up to about 92 µM; nearly all actives have a fitted effect of over 45% in size. In a few lines:
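Counter screen multiplexed with the CAR reporter readout: HepG2 cells co-transfected with hCAR and the CYP2B6-2.2kb construct receive a 15-concentration compound series and 0.75 uM PK11195 (final), then CellTiter-Fluor fluorescence is read after 23 h.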

Test [4] is described as follows: qHTS assay to identify small molecule antagonists of the constitutive androstane receptor (CAR) signaling pathway - cell viability counter screen (AID 1224837). Also: series mostly up to about 92 µM; nearly all actives have a fitted effect of over 45% in size. In outline: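 HepG2 cells stably expressing hCAR and a CYP2B6-2.2kb reporter were plated and pre-incubated 4 hr at 37 C/5% CO2, then given compounds at 15 concentrations plus 50 nM CITCO (final). After 23 hr, viability was read by CellTiter-Fluor fluorescence.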

Test [5] is described as follows: qHTS assay to identify small molecule antagonists of the estrogen related receptor signaling pathway with the pleiotropic PPARgamma coactivator (PGC) from Tox21 10K library - cell viability counter screen (AID 1224840; active = well fitted cell-killing curve with a large enough effect in the repeat runs, not every such curve was filed as active; also: nearly all actives have a fitted effect of over 40% in size). In outline:
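PGC/ERR cells were seeded at 2,000 cells/well and left 6 hours at 37 C/5% CO2 before pin-tool addition of compounds in DMSO. After 17.5 hours at 37 C, CellTiter-Fluor was added and fluorescence read 30 minutes later.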

Test [6] concerns the target Thyrotropin receptor (Homo sapiens) (UniProt P16473). Nature of the test: qHTS assay to identify small molecule agonists of the thyroid stimulating hormone receptor (TSHR) signaling pathway (AID 1224843; calls by dose curve; also: nearly all actives have a fitted effect of over 45% in size). In outline: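 TSHR-expressing HEK293 cells (800 per well) were exposed to compounds for 30 min at room temperature. cAMP was then detected by HTRF competition with cAMP-d2 and anti-cAMP cryptate, read after 1 h at room temperature. Fifteen concentrations, triplicate.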

Test [7] is described as follows: qHTS assay to identify small molecule agonists of the hypoxia (HIF-1) signaling pathway - cell viability counter screen (AID 1224844; calls by dose curve; also: nearly all actives have a fitted effect of over 50% in size). In a few lines:
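HRE-bla ME-180 cells in medium with 0.5% dialyzed FBS were preincubated 5 hrs at 37C, exposed to compounds for 17 hrs, then viability was read as CellTiter-Glo luminescence after 30 min at room temperature, in the reporter wells.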

A short description of test [8]: qHTS assay to identify small molecule agonists of H2AX (AID 1224845; active = well fitted activation curve with a large enough effect in the signal ratio in the repeat runs, not every such curve was filed as active; the % refers to the signal ratio). In outline:
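Wild-type CHO-K1 cells plated overnight, then exposed 3 hr at 37C to compounds at 15 concentrations (0.76% DMSO). Lysed, then HTRF anti-pH2AX(S139)-cryptate/anti-H2AX-d2 detection after 24 hr at room temperature; emissions 665 and 620 nm.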

Test [9] is described as follows: qHTS assay to identify small molecule agonists of H2AX - cell viability counter screen (AID 1224847; calls by dose curve; also: top concentration of the series differs between compounds; nearly all actives have a fitted effect of over 30% in size). In outline: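 We seed wild-type CHO-K1 cells overnight, treat them for 3 hr at 37C with compounds in 15-concentration series, and quantify remaining viability by CellTiter-Glo luminescence.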
Test [10] is described as follows: qHTS RealTime-Glo MT Cell Viability Assay in HepG2 cells - 24 hour (AID 1224867). Also: nearly all actives have a fitted effect of over 50% in size. In a few lines: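 Real-time, nonlytic viability: 600 HepG2 cells/well mixed with NanoLuc enzyme plus prosubstrate; 5 h settle, compound (DMSO) added by pintool; luminescence monitored over 40 h at 37 C.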
Test [11] can be described thus: qHTS RealTime-Glo MT Cell Viability Assay in HEK293 cells - 32 hour (AID 1224868). Also: top concentration of the series differs between compounds; nearly all actives have a fitted effect of over 50% in size. In outline: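 Cells + reagent dispensed (600 cells/well, HEK293) → 5 h at 37 C/5% CO2 → 23 nL compound in DMSO pinned → 40 h at 37 C → luminescence read at 0, 8, 16, 24, 32, 40 h.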
Test [12] is described as follows: A CellTox Green Cytotoxicity Assay to monitor cytotoxicity in HEK293 cells - 0 hour (AID 1224869). Also: nearly all actives have a fitted effect of over 50% in size. In outline:
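HEK293 cells premixed with CellTox Green dye were seeded at 600 cells/well and left 5 h at 37 C/5% CO2 before pin transfer of 23 nL compound in DMSO. Fluorescence from dye bound to dead-cell DNA was read during 40 h treatment.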

Test [13] can be described thus: qHTS RealTime-Glo MT Cell Viability Assay in HepG2 cells - 40 hour (AID 1224870). Also: nearly all actives have a fitted effect of over 50% in size. Also: potency is read from the fitted curve at half-maximal effect. In a few lines:
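HepG2 cells mixed with RealTime-Glo MT reagents (NanoLuc plus cell-permeant prosubstrate) were seeded at 600 cells/well, incubated 5 h at 37 C/5% CO2, then pinned with compounds in DMSO; nonlytic luminescence tracked viability during 40 h treatment.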

Test [14] can be described thus: qHTS assay to identify small molecule agonists of the estrogen related receptor signaling pathway with the pleiotropic PPARgamma coactivator (PGC) from Tox21 10K library (AID 1224842). Also: nearly all actives have a fitted effect of over 15% in size. In outline: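 PGC/ERR reporter cells (NTP line) were seeded 2,000 per well, rested 6 h at 37 C/5% CO2, then pin-dosed with compounds in DMSO for 18 h at 37 C; luciferase read by One-Glo luminescence after 30 min at room temperature.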

Test [15] in a line: qHTS assay to identify small molecule agonists of the hypoxia (HIF-1) signaling pathway (AID 1224846; active = well fitted activation curve with a large enough effect in the signal ratio in the repeat runs, not every such curve was filed as active; the % refers to the signal ratio). In outline: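 HRE-bla ME-180 cells (beta-lactamase reporter under hypoxia response element) were plated at 2,000 cells/well in medium with 0.5% dialyzed FBS, rested 5 hrs, then given compounds in DMSO for 17 hrs at 37C, 5% CO2. Reporter induction was read with CCF4-AM FRET substrate.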

Test [16] in a line: qHTS assay to identify small molecule antagonists of the estrogen related receptor (ERR) signaling pathway from Tox21 library (AID 1224848). Also: nearly all actives have a fitted effect of over 50% in size. In a few lines: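 Cells: ERR line, 2,000/well; 6 h preincubation 37 C/5% CO2. Cpd in DMSO via pin tool; 18 h, 37 C. ONE-Glo, 30 min RT, luminescence.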
Test [17] concerns the target Nuclear receptor subfamily 1 group I member 3 (Homo sapiens) (UniProt Q14994). Nature of the test: qHTS assay to identify small molecule antagonists of the constitutive androstane receptor (CAR) signaling pathway (AID 1224838). Also: nearly all actives have a fitted effect of over 40% in size. In outline: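 HepG2 cells stably co-transfected with hCAR and a CYP2B6-2.2kb luciferase reporter were seeded 4 h before compound addition at 15 concentrations. Cells were stimulated with 50 nM CITCO (final) for 24 h at 37 C; luciferase luminescence was then read.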

The target is the same in test [18]. Nature of the test: qHTS assay to identify small molecule agonists of the constitutive androstane receptor (CAR) signaling pathway (AID 1224839). Also: series mostly up to about 92 µM; nearly all actives have a fitted effect of over 15% in size. In a few lines: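 A 15-concentration quantitative screen uses HepG2 cells co-transfected stably with human CAR and CYP2B6-2.2kb reporter. Treatment lasts 24 h with 0.75 uM PK11195 final present; ONE-Glo luminescence is the signal.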

Test [19] can be described thus: qHTS assay to identify small molecule antagonists of the estrogen related receptor signaling pathway with the pleiotropic PPARgamma coactivator (PGC) from Tox21 10K library (AID 1224841; call rule not given here). In outline:
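PGC/ERR reporter cells were seeded at 2,000 cells/well and held 6 hours at 37 C/5% CO2 before pin-tool addition of compounds in DMSO. After 18 hours at 37 C, One-Glo was added and luminescence read after 30 minutes at room temperature.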

Test [20] can be described thus: qHTS assay to identify small molecule agonists of the estrogen related receptor (ERR) signaling pathway from Tox21 library (AID 1224849; calls by dose curve; also: nearly all actives have a fitted effect of over 15% in size). In outline: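 ERR reporter cell line (NTP) seeded, rested 6 h at 37 C/5% CO2, then pinned with Tox21 compounds in DMSO. After 18 h at 37 C, ONE-Glo luciferase luminescence was read following 30 min at room temperature.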

A number with no mark means an inactive call. Records with an inconclusive call do not appear. Activity calls are given as the source filed them. Unless noted, calls follow the shape of the dose curve; as a rule, active = well fitted curve in the direction sought with a large enough effect in the repeat runs; inconclusive = weak or mixed curves; inactive = no such curve, though single readings can be large; an effect the other way counts as inactive or inconclusive.

Chain of Thyrotropin receptor (Homo sapiens) (P16473 whole entry, looked up): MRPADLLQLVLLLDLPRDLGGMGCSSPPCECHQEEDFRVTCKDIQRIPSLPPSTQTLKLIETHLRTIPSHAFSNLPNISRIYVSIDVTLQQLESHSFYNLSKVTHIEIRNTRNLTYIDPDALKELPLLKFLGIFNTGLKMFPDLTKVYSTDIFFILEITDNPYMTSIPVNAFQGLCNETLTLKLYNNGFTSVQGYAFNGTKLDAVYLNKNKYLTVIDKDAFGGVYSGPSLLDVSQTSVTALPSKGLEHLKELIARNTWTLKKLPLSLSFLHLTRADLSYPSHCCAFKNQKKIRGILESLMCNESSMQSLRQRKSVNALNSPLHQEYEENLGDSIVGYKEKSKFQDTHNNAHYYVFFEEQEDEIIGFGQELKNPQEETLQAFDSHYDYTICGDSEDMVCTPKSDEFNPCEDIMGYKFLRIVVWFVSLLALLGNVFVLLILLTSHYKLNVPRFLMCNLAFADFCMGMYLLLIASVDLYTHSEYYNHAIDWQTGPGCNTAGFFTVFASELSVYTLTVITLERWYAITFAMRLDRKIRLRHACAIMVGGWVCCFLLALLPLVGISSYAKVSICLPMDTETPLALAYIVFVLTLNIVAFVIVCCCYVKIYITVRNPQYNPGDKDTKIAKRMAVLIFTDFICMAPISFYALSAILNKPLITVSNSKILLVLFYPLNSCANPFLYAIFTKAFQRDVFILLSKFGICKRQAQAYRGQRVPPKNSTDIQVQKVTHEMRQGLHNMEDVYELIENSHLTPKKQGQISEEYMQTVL
Chain of Luciferin 4-monooxygenase (Photinus pyralis) (P08659 whole entry, looked up): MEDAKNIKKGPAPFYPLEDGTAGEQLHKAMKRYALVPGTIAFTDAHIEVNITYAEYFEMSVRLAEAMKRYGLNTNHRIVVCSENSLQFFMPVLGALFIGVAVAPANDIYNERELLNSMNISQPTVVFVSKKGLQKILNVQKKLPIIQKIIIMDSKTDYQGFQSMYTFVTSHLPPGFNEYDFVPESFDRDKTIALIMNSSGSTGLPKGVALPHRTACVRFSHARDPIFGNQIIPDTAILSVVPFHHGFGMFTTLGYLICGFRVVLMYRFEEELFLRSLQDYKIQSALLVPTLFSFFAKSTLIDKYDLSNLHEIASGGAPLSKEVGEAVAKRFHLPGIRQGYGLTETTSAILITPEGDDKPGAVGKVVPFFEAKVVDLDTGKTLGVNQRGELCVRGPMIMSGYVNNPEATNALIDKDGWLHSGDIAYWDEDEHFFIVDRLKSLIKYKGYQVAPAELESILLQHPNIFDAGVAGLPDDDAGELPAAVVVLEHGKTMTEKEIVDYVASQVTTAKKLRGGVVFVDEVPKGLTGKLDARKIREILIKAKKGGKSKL
Chain of Nuclear receptor subfamily 1 group I member 3 (Homo sapiens) (Q14994 whole entry, looked up): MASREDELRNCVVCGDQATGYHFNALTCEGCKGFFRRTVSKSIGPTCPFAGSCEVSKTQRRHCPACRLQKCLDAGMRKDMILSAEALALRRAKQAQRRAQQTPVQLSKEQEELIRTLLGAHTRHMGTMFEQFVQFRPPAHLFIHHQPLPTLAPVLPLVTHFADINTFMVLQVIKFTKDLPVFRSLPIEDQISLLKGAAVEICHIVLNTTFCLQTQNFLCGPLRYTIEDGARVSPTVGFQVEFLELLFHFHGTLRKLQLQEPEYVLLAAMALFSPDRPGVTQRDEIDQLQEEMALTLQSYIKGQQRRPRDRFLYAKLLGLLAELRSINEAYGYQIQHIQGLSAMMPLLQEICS

As to `CC(C)NNC(=O)c1ccncc1`, the Potency result in [1], in [2], in [6], in test [7], in test [8] and in test [11] was “inactive” each time. Besides, the Potency result in [13] is “inactive”. The compound was classed as inactive in test [3], in test [4], in test [5], in test [9], in test [10] and in test [12].
With `C[N+](C)(CCOc1ccccc1)Cc1cccs1`, the Potency result in [1], in test [2], in test [14], in [6], in test [7] and in [8] was “inactive” throughout. In addition, the Potency entry in test [16] and in [11] was “inactive” each time. Besides, the outcome in [3], in test [4], in [5], in test [15], in test [9] and in test [10] was inactive. For the same compound, the compound was classed as inactive in test [12]. Moreover, the Potency in [13] is 23.9 µM (active).
In the case of `Cc1coc2ccccc2c1=O`, the Potency entry in [1], in test [2], in test [6], in test [7], in test [8] and in test [11] was “inactive” throughout. In addition, the Potency result in test [13] was “inactive”. Also, the compound was called inactive in test [3], in test [4], in test [5], in test [15], in test [9] and in [10]. In addition, the call in test [12] was inactive.
With `CCOc1c(N2CCOCC2)cnn(C)c1=O`, the Potency result in [1], in [2], in test [6], in test [8], in test [11] and in test [13] was “inactive” throughout. Moreover, the outcome in [3], in [4], in test [5], in test [15], in [9] and in [10] was inactive. In addition, in [12], the compound was called inactive.
For `CN(C)CCCN(C)CCCN(C)C`, the Potency result in test [1], in [2], in [6], in test [7], in [8] and in test [11] was “inactive” throughout. Further, the Potency entry in test [13] is “inactive”. The call in [3], in test [4], in test [5], in test [15], in [9] and in test [10] was inactive. In addition, the result in test [12] was inactive.
On to `CCCCCCCCCCCCCCCCCCO`, for which the Potency result in [1], in test [2], in test [17], in test [18], in test [8] and in test [11] was “inactive” each time. In test [13], the Potency result is “inactive”. Further, the outcome in test [3], in test [4], in test [5], in test [15], in test [9] and in [10] was inactive. The outcome in test [12] was inactive.
As to `CC(=O)OCC(=O)[C@@]1(O)[C@H](C)C[C@H]2[C@@H]3CCC4=CC(=O)C=C[C@]4(C)[C@@]3(F)[C@@H](O)C[C@@]21C`, the Potency result in test [1], in [2], in test [19], in test [14], in test [7] and in test [8] was “inactive” in each case. The Potency entry in [16], in test [11] and in test [13] was “inactive” throughout. Besides, the result in [3], in [4], in test [5], in [9], in test [20] and in [10] was inactive. Moreover, the compound was classed as inactive in test [12].
Regarding `CCOCC(C)O` (stereo unspecified), the Potency result in [1], in test [2], in test [19], in test [14], in test [7] and in test [8] was “inactive” in each case. Moreover, the Potency result in test [16], in test [11] and in test [13] was “inactive” in each case. Moreover, the call in test [3], in [4], in test [5], in [15], in [9] and in test [20] was inactive. For the same compound, the call in test [10] and in test [12] was inactive.
With `Cc1ccc(-c2ncc(Cl)cc2-c2ccc(S(C)(=O)=O)cc2)cn1`, the Potency result in test [1], in [2], in test [6], in test [7], in test [8] and in test [11] was “inactive” in each case. Further, the Potency entry in test [13] is “inactive”. For the same compound, the compound was called inactive in test [3], in [4], in [5], in test [15], in test [9] and in test [10]. The outcome in test [12] was inactive.
